# Source: PubChem BioAssay (NCI)
# Where “and” joins values, the source holds several entries; their conditions need not be identical. Identical values can stand only once. About 83,000 compounds went through this panel and 20% of them were active in at least one assay; those are over-represented in the sample as a whole.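 Plates (96-well) were seeded with cells, treated with compound at one concentration, and incubated for 48 hours before percent growth was determined.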 Calls of active or inactive are those of the source.
# Tested on: T-47D breast
# Assay: NCI-60 one-dose screen, 48 h (100 = growth as untreated, 0 = no growth, -100 = all killed)
# Conditions: 10 µM unless noted
# Procedure: Growth inhibition of the T-47D human tumor cell line is measured as a screen for anti-cancer activity. Cells are grown in 96 well plates and exposed to the test compound for 48 hours. Compounds are tested at a single concentration, which is 10^-5 M for most compounds. The reported endpoint is percent growth (GI% or GIPRCNT), where numbers from 0 - 100% represent growth inhibition, and numbers from -100% - 0 represent cell death. For example, a value of 40 represents 60% growth inhibition. A value of 0 means no net growth occurred over the course of the experiment. A value of -40 indicates 40% of cells at the beginning of the experiment died by the end of the experiment. A value of -100 means all cells are dead at the end of the experiment.
# NCI-60 Human Tumor Cell Lines Screen was performed using the standard one-dose NCI protocol, which is described in more detail at https://dtp.cancer.gov/discovery_development/nci-60/default.htm.
# Compounds with GIPRCNT values below 10 were considered active. Activity score was based on GIPRCNT using the following formula: […]
# Score is 0 for GIPRCNT values of 100 or above, 50 for GIPRCNT values of 0, and 100 for GIPRCNT values of -100.
row,Structure (SMILES),growth
1,O=C(CCCN1CCC2(CC1)C(=O)NCN2c1ccccc1)c1ccc(F)cc1,45.5% (inactive) and 23.4% (inactive)
2,CCOP(=O)(NC)OCC,102% (inactive)
3,CC1=C([Te]c2ccccc2)C(=O)c2ccccc2C1=O,-51.9% (active)
4,CC(=O)C(N)Cc1ccccc1 (stereo not given),78.3% (inactive)
5,COc1ccc2c(c1)C1(C)CCN(C)CC(C1)C2O (stereo not given),95.2% (inactive)
6,COC(=O)CCP(CCC(=O)OC)c1ccccc1,112% (inactive)
7,CCC(=O)C(CC(C)N1CCCCCC1)(c1ccccc1)c1ccccc1 (stereo not given),95.3% (inactive)
8,Cc1ccc(S(=O)(=O)n2cc([C@@]3(O)C[C@H](CSC#N)OC3=O)c3ccccc32)cc1,62.8% (inactive)
9,C[C@]12CCC3[C@@H](C[C@@H]4SC(Nc5ccccc5)=N[C@@]45CC(=O)CC[C@]35C)[C@@H]1CCC2=O (stereo not given in full),-27.4% (active)
10,CCCCOC(N)=O,102% (inactive)
11,C/C(=C\c1ccn(-c2ccc(N)cc2F)n1)[C@@H]1C[C@@H]2O[C@]2(C)CCC[C@H](C)[C@H](O)[C@@H](C)C(=O)C(C)(C)[C@@H](O)CC(=O)O1,35.5% (inactive)
12,Oc1ccccc1C=NCCN=Cc1ccccc1O,103% (inactive)
13,O=c1[nH]c(=O)[nH]c(=O)[nH]1,102% (inactive)
14,C[N+]1(C)CCCC1c1cccnc1 (stereo not given),96.5% (inactive)
15,O=C1CCCCC1CN1CCCCC1 (stereo not given),83.2% (inactive)
16,COc1ccc(CN)cc1OC,113% (inactive) and 97.4% (inactive)
17,CN1CCN(c2ccc(Cl)cc2)CC1,90% (inactive)
18,Nc1ccc2c(c1)Cc1cc(N)ccc1-2,67.3% (inactive)
19,CCN1C(=O)NC(=O)C(C)(N2C(=O)c3c(F)c(F)c(F)c(F)c3C2=O)C1=O (stereo not given),23.5% (inactive)
20,S=P(SP(=S)(c1ccccc1)c1ccccc1)(c1ccccc1)c1ccccc1,103% (inactive)

row,Structure (SMILES),growth
1,CN(C)c1ccc(N)cc1,90.7% (inactive) and 28.5% (inactive)
2,Cc1cc(N(CCCl)CCCl)ccc1/C=N\NC(=O)c1cccnc1,57.5% (inactive) and 60.7% (inactive)
3,C#COc1cccc(Nc2ncnc3cc(NC(=O)CF)ccc23)c1,40.9% [6.25 µM] (inactive)
4,N#CCc1ccc(CC#N)cc1,87.5% (inactive)
5,CO[C@@H]([CH2][Hg][O]C(=O)c1ccccc1)[C@@H]([CH2][Hg][O]C(=O)c1ccccc1)OC,87.7% (inactive)
6,C[C@]12CC[C@H](O)C[C@@H]1CC[C@@H]1[C@@H]2CC[C@]2(C)OC(=O)CC[C@@H]12,63.6% (inactive)
7,COc1ccc(C(C#N)C(C)=O)cc1 (stereo not given),104% (inactive)
8,CCCCS(=O)(=O)Cl,100% (inactive)
9,O=[N+]([O-])c1c(Cl)cc(Cl)c([N+](=O)[O-])c1Cl,22.2% (inactive)
10,ClCc1ccc(Cl)c(Cl)c1,106% (inactive)
11,O=S(=O)(c1ccc(O)cc1)c1ccccc1O,102% (inactive)
12,O=P1(N(CCCl)CCCl)NCCCO1 (stereo not given),113% (inactive)
13,C=C[Se]CC(=O)/C=C/c1ccccc1,82.3% (inactive)
14,CCCCOCCOP(=O)(OCCOCCCC)OCCOCCCC,96.2% (inactive)
15,O=S(=O)(F)c1cccc(Cl)c1C[P+](c1ccccc1)(c1ccccc1)c1ccccc1,91.9% (inactive)
16,O=[N+]([O-])c1cc(Cl)c(Cl)c([N+](=O)[O-])c1Cl,0.463% (active)
17,C=C1C(=O)OC2CC3(C)OC3C3OC3C3=CC(OC3=O)C12 (stereo not given),5.88% (active) and 16.2% (inactive)
18,Cc1nc2ccccc2c(=O)n1-c1ccccc1F,79.1% (inactive)
19,Nc1nc(=S)nc(N)[nH]1,94.5% (inactive)
20,CC1(C)C2CCC1(CS(=O)(=O)O)C(=O)C2 (stereo not given),87.1% (inactive) and 115% (inactive)
